Reference: PubChem BioAssay (Tox21)
Records with an inconclusive call do not appear. Activity calls are given as the source filed them. Calls follow the shape of the full dose curve.

Target: Thyrotropin receptor (Homo sapiens) (UniProt P16473)
Assay: qHTS assay to identify small molecule antagonists of the thyroid stimulating hormone receptor (TSHR) signaling pathway (AID 1259385); also: nearly all actives have a fitted effect of over 20% in size
Settings: TSHR-HEK293 cAMP HTRF, TSH-stimulated antagonist mode; series mostly up to 92.4 µM; activity change, negative = inhibition: at the top concentration
Procedure, shortened: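 TSHR-HEK293 cells (800/well) plated 18 h, then compounds with Ro20-1724 and TSH at 1.5 ng/mL final, 30 min at room temperature. cAMP quantified by HTRF (cAMP-d2/anti-cAMP-cryptate, 1 h); 15 concentrations in triplicate.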
% is scaled to controls: 0 for no effect and ±100 for the full control effect; potency is read from the fitted curve at half-maximal effect.

Thyrotropin receptor (Homo sapiens), sequence (P16473 whole entry, looked up): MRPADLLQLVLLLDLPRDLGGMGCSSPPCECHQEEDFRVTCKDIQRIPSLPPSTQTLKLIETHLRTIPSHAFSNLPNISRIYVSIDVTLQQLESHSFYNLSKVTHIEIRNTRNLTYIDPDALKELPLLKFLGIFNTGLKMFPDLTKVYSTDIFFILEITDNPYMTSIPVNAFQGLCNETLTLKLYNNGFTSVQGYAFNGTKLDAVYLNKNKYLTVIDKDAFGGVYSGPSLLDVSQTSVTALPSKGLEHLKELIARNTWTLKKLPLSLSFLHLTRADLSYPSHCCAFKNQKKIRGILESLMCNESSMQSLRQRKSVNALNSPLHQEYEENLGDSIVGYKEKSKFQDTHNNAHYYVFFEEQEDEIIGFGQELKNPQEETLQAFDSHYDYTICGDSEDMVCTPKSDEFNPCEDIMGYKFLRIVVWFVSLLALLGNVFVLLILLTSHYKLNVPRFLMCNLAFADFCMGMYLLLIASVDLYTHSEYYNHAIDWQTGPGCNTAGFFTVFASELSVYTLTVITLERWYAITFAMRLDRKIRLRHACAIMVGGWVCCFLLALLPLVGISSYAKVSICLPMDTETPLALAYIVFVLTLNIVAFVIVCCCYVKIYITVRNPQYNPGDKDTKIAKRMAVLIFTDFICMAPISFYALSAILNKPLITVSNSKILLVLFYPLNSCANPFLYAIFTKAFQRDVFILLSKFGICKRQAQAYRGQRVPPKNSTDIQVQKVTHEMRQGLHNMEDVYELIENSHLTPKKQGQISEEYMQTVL

Compound	activity change, negative = inhibition	Potency
Cc1cc(N)c(S(=O)(=O)O)cc1Cl	-1.48% (inactive)	–
O=c1cc(-c2ccc(O)cc2)oc2cc(O)cc(O)c12	–	inactive
CO[Si](CCCNc1ccccc1)(OC)OC	-4.36% (inactive)	–
CCCCCCCCCCCC[N+](C)(C)CCCCCCCCCCCC	10.5% (inactive)	–
C/C=C(\C)C(=O)OCc1ccccc1	-2.56% (inactive)	–
CCN(C(=O)c1cc(C)cc(OC[C@H](C)Nc2ccncc2)c1)C(C)C	-6.97% [at 42.5 µM] (inactive)	–
O=C(O)c1c(Cl)cccc1Cl	5.06% (inactive)	–
CC(C)(C)c1ccc(C(=O)O)cc1	0.553% (inactive)	–
O=C(Nc1cccc(Cl)c1)OCC#CCCl	-11.7% (inactive)	–
CN(C)[C@@H]1C(=O)C(C(N)=O)=C(O)[C@@]2(O)C(=O)C3=C(O)c4c(O)cccc4C[C@H]3C[C@@H]12	0.678% [at 42.5 µM] (inactive)	–
Oc1cccc2cc3cccc(O)c3c(O)c12	-3.75% (inactive)	–
Oc1ccc2cc(SSc3ccc4cc(O)ccc4c3)ccc2c1	–	inactive
CCCCCOC(=O)CCCC	-0.0953% (inactive)	–
C1CCCC1	-2.02% (inactive)	–
CCCC/C=C/CCCCO	4.35% (inactive)	–
CCCCCCCC/C=C\CCCCCCCCOCCO	–	89.1 µM (active)
OCCCCCCCCCCCCBr	-0.711% (inactive)	–
C[n+]1ccn(Cc2ccccc2)c1	-0.328% (inactive)	–
CSc1cnc(C)cn1	0.539% [at 240 µM] (inactive)	–
Clc1ccccc1C(c1ccccc1)(c1ccccc1)n1ccnc1	–	54.5 µM (active)
CCC(Cl)C(Cl)C(Cl)CC(Cl)C(Cl)C(C)Cl (configuration not stated)	-0.596% (inactive)	–
O=C1c2ccccc2Cc2ccccc21	-8% (inactive)	–
